# TDP1 cell noCPT = qHTS for Inhibitors of human tyrosyl-DNA phosphodiesterase 1 (TDP1): qHTS in cells in absence of CPT. DT40 Tdp1-/- hTDP1 cells, no CPT, ATP luminescence, 48 h. Potency, µM (top dose mostly 46.2 µM), for inactives: at the highest dose activity change, negative = growth inhibition, actives largely listed as inhibitors. 15% of 420,000 active; further: on the % scale 0 is the no-effect control and ±100 the full control effect; nearly all actives have a fitted effect of over 55% in size
#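 A cellular qHTS used chicken DT40 cells lacking endogenous Tdp1 but carrying stably transfected human TDP1. Compounds were applied without camptothecin, and cell growth kinetics were judged by ATP-dependent luminescence after ≥48 hr.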
# HT1080NT lethal = kills 2HG-producing HT-1080-NT fibrosarcoma cells. HT-1080-NT fibrosarcoma viability, CellTiter-Glo ATP luminescence, 48 h. Potency, µM (highest dose often 46.1 µM), for inactives: top-dose activity, negative = less viability, hits mostly cytotoxic. 1.6% of 360,000 active. AID 686970;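 further: NT is the 2HG producing partner of a matched IDH1 knockdown line; 0% = DMSO-treated cells and -100% = media-only wells without cells; nearly all actives have a fitted effect of over 55% in size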
#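 HT-1080-NT fibrosarcoma cells (2HG-overproducing), 750 cells/well in RPMI with 5% FBS, dosed after 2 h and incubated 48 h at 37C. CellTiter-Glo luminescence normalized to DMSO and no-cell wells; concentration-response curves fitted and classed.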
# HT1080 IDH1KD tx = toxicity to HT-1080 IDH1 knockdown cells (counter line); 2% of 360,000 active; HT-1080 IDH1 knockdown viability, ATP luminescence, 48 h; AID 686971; Potency, µM (titrated, usually from 46.1 µM), inactives show at the top dose activity, negative = toxicity, usual class: cytotoxic;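 further: 0% = DMSO wells and -100% = cell-free medium wells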
#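 IDH1KD HT-1080 cells, 750/well, RPMI + 5% FBS; compound pinned after 2 h settling; 48 h, 37 °C; CellTiter-Glo luminescence; % activity normalised to DMSO and no-cell wells; curves fitted, classed by r2 and efficacy.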
# TDP1 cell CPT = DT40-hTDP1 cell growth loss with CPT | chicken DT40 Tdp1-/-;hTDP1 cells + 20 nM CPT, ATP luminescence, 48 h | 12% of 420,000 active | Potency, µM (series often up to 46.2 µM), for inactives: top-dose activity change, negative = growth inhibition, hits mostly inhibitors; further: on the % scale 0 is the no-effect control and ±100 the full control effect; nearly all actives have a fitted effect of over 55% in size
#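 Chicken DT40 Tdp1-/- cells stably complemented with human TDP1 were seeded at 400 cells/well in medium containing 20 nM camptothecin, exposed to pin-transferred compounds, and grown at 37 °C for at least 48 hr. Viability was read as ATP luminescence.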
# TGFb SMAD3 inh = inhibitors of TGF-b signaling. 1.2% of 410,000 active. AID 588855. Potency, µM (highest dose often 46.1 µM), for inactives: at the top dose activity, negative = inhibition, most hits filed as inhibitors. HepG2 CAGA-GFP TGF-b/SMAD3 reporter, GFP fluorescence, 18 h; TGF-beta stimulated, 500 pg/mL final; further: on the % scale 0 is the no-effect control and ±100 the full control effect; nearly all actives have a fitted effect of over 65% in size
#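 GFP signal (ex488/em500-530) from TGF-beta-stimulated HEPG2 CAGA-GFP cells, 500 pg/mL final, 18 h at 37 degrees C in DMEM plus 1% FBS, normalized to unstimulated and DMSO-stimulated controls.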
# HepG2 tox = kills HepG2 cells in TGF-b inhibitor counter-screen. HepG2 CAGA-GFP viability, ATP luminescence, 18 h. Potency, µM (titrated, usually from 46.1 µM), for inactives: top-dose activity change, negative = cytotoxicity, hits mostly cytotoxic. 0.76% of 410,000 active
#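 HepG2 CAGA-GFP cells (1000/well, DMEM with 1% FBS) received compound, then TGF-beta at 500 pg/mL final, and were incubated 18 hours at 37 degrees C. Viability was read by CellTiter-Glo luminescence. Media-only wells were set as complete cell-killing and DMSO as no toxicity.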
# Numbers without * were called inactive; ? = inconclusive; . = no result given; [ ] = remark or other dose. Rows were chosen to be rich in hits. Some 17% of all compounds tested hit in one or more screens of this group. The call rests on the fitted dose curve; in most records, active means well fitted curve in the direction sought with a large enough effect; inconclusive means small, poorly fitted or top-dose-only effect, or another doubt; inactive means no such curve, though single readings can be large; an effect the other way counts as inactive or inconclusive. Potency means the concentration at half of the fitted maximal effect.
SMILES,TDP1 cell noCPT,HT1080NT lethal,HT1080 IDH1KD tx,TDP1 cell CPT,TGFb SMAD3 inh,HepG2 tox
COc1ccc(N(CC(=O)Nc2ccc(C)cn2)S(=O)(=O)c2c(C)noc2C)cc1,-10.5%,-1.0%,-14.3%,-19.0%,-4.8%,5.7%
Cc1ccc(Nc2ncnc3nc[nH]c23)cc1Cl,-22.6%,15.9%,-0.1%,-23.1%,-28.8%,-35.6%
CN1CCc2c(sc(NC(=O)c3ccc(S(=O)(=O)N4CCCCCC4)cc3)c2C(N)=O)C1,11.6µM*,23.1µM*,20.6µM*,18.4µM*,-1.4%,-20.3%
O=C(O)CCCCCNC(=O)OCC1c2ccccc2-c2ccccc21,11.6µM*,0.7%,3.0%,4.11µM*,1.1%,-26.5%
Cc1cccc(-c2nnc(SCc3cc(=O)c4cccc(Cl)c4[nH]3)n2C)c1,16.4µM*,.,.,23.1µM*,?,-36.6%
COc1ccc(Cl)c(Cn2c(NCCN)nc3c2c(=O)n(C)c(=O)n3C)c1,?,.,.,?,0.0%,-79.6%
CCOc1ccc(-c2nc(CSCC(=O)N3CCN(c4ccc(F)cc4)CC3)c(C)o2)cc1,-21.9%,.,.,-17.9%,-5.3%,7.3%
COc1cc(/C=C/C(=O)OCC(=O)NCCc2ccc(S(N)(=O)=O)cc2)ccc1OCC#N,1.1%,-1.0%,-3.2%,-2.9%,5.6%,1.2%
COc1cccc(CN(C)C(=O)c2cc(S(=O)(=O)N3CCN(c4ccccc4)CC3)ccc2Cl)c1,16.4µM*,-1.3%,-4.5%,23.1µM*,?,-14.5%
CCC(Oc1ccccc1)C(=O)Nc1cc(-c2cccc(C)c2)nn1-c1ccccc1 (stereo not drawn),-6.8%,.,.,-25.0%,-6.6%,-6.5%
O=C1CC(C(=O)Nc2cccc3ccccc23)C2(CCCC2)O1 (stereo not drawn),1.1%,4.8%,-1.1%,-2.0%,5.7%,1.1%
O=C(c1ccccc1F)N1CCN(c2ccc([N+](=O)[O-])c(NCC3CCCO3)c2)CC1 (stereo not drawn),18.4µM*,-3.0%,-0.7%,?,?,-20.9%
Cc1ccc(S(=O)(=O)N2CCC3(CC2)OCCO3)s1,19.8%,15.9%,10.7%,-0.2%,-10.4%,3.3%
CSCCC(C(=O)Nc1c(C)cccc1C)n1c(COc2ccc(C)cc2)nc2ccccc21 (stereo not drawn),9.2µM*,-29.5%,?,11.6µM*,.,.
CC(=O)c1sc(NCCOc2ccc(C)cc2)nc1C,14.6µM*,4.1%,-2.2%,?,-5.9%,-25.6%
O=C(NCc1ccccc1)C(c1ccc(C(F)(F)F)cc1)N1CCN(CCN2CCOCC2)CC1 (stereo not drawn),-28.2%,-12.1%,-3.3%,-9.1%,.,.
O=c1cc(C(F)(F)F)[nH]c2ccc(OC(F)(F)F)cc12,13µM*,?,20.6µM*,20.6µM*,?,-13.8%
Cc1ccc2ncc(S(=O)(=O)c3ccccc3)c(N3CCCCC3C)c2c1 (stereo not drawn),18.4µM*,-20.2%,-18.2%,23.1µM*,?,1.2%
O=C(COc1ccccc1C(=O)Nc1cccc(F)c1)Nc1ccc(Br)cc1,?,.,.,?,1.5%,1.5%
Cn1c(Cc2ccccc2)nnc1SCC(=O)N1CCN(c2ccccc2)CC1,-23.2%,-20.5%,-28.8%,?,-17.2%,-3.4%
COc1ccc(N2CCN(C(CNC(=O)C(=O)NCc3ccc(C)cc3)c3cccnc3)CC2)cc1 (stereo not drawn),7.31µM*,.,.,8.2µM*,7.5%,-4.0%
C[C@H](O)[C@@H]1C(=O)N2CCc3c([nH]c4ccccc34)[C@@H]2C[C@@H]1N(C)C(=O)Nc1cccc2ccccc12,?,?,?,?,?,-15.3%
O=C(Cn1c(=O)n(Cc2ccco2)c(=O)c2ccccc21)Nc1cccc(F)c1,?,.,.,?,7.0%,4.0%
Cc1cc(=O)c2c(O)c3c(O)cc(O)c4c5c(O)cc(O)c6c(O)c7c(=O)cc(C)c8c1c2c(c34)c(c65)c78,8.2µM*,.,.,16.4µM*,.,.
Cc1ccn2c(Nc3ccccc3)c(-c3ccccn3)nc2c1,2.59µM*,-21.6%,?,4.61µM*,-12.7%,-1.0%
SMILES,TDP1 cell noCPT,HT1080NT lethal,HT1080 IDH1KD tx,TDP1 cell CPT,TGFb SMAD3 inh,HepG2 tox
Cc1cc(C)nc(NN=CC2=C(N3CCOCC3)/C(=C/c3ccc(Cl)cc3)CC2)n1,8.2µM*,?,-17.7%,11.6µM*,-9.0%,-4.4%
CN1C(=O)C2(N=c3ccccc3=N2)c2ccccc21,14.6µM*,?,?,?,-21.6%,-15.4%
O=C(CCC(=O)OCC(=O)c1ccc(Cl)cc1)Nc1ccc(Oc2ccccc2)cc1,-9.6%,.,.,-3.4%,47.8%,33.8%
COc1cc(/C=C/c2nc3ccccc3nc2/C=C/c2cc(OC)c(OC)c(OC)c2)cc(OC)c1OC,4.47µM*,.,.,1.26µM*,3.2%,-8.7%
CC1(C)CN(c2ccccc2)N(Cc2ccc(F)cc2)C1=O,9.2µM*,-0.4%,-24.7%,9.2µM*,0.6%,-12.5%
COc1cc(OC)c(/C=C/c2ccncn2)c(OC)c1,?,.,.,?,?,-1.0%
COC(=O)[C@@]1(Sc2ccccc2)CC(=O)N[C@@H]1c1ccccc1,-22.0%,16.0%,2.9%,7.6%,.,.
CCC/C=C/c1ccc(CN2C(CC(C)C)C(=O)N(Cc3cn(Cc4ccco4)nn3)CCS2(=O)=O)cc1 (stereo not drawn),?,?,?,?,15.8µM*,-88.1%
Nc1ccc(C(Cc2ccnc3ccccc23)Cc2ccnc3ccccc23)cc1,?,.,.,?,-10.8%,-26.8%
O=C(Nc1ccccc1C(=O)NCc1ccccc1)c1ccccc1Br,?,0.1%,7.2%,23.1µM*,-8.7%,-28.4%
O=C(C#Cc1ccccc1)Nc1ccc(F)cc1,11.6µM*,16.4µM*,18.4µM*,?,?,28.8%
COc1cccc(OCCSc2nc(N)cc(N)n2)c1,20.6µM*,-25.7%,?,?,-8.0%,-18.8%

# From PubChem BioAssay
